The text below walks through data of PubChem BioAssay AID1345082 (National Center for Advancing Translational Sciences (NCATS), 2018).

SMILES strings stand for the structures. Hit rate of the full screen: of about 94,000 compounds, about 4,000 (4.3%) were called active. Not shown: some 29% with an inconclusive outcome. This excerpt belongs to a sample that is enriched for actives. A number with no mark means an inactive call. Calls come from the whole dose curve; as a rule, active = well fitted inhibition curve with a large enough effect; inconclusive = small, poorly fitted or top-dose-only effect; inactive = no such curve, though single readings can be large or run the other way.
% is set by controls: 0 for no effect and ±100 for the full control effect; potency is the fitted concentration of half-maximal effect.

This assay is described as follows: Cytotoxic Profiling in NIH 3T3 Cell Line of Diverse Libraries Using Quantitative High-Throughput Screening. Note: nearly all actives have a fitted effect of over 55% in size. Conditions: NIH 3T3 viability, CellTiter-Glo ATP luminescence, 48-72 h; series mostly up to 96.7 µM; activity change, negative = cytotoxicity: at the top concentration. Put shortly: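 ATP-dependent luminescence (CellTiter-Glo) served as the viability signal for NIH 3T3 cells treated with compound for 48 or 72 hr at 37 °C.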
In general terms: In ATP-based viability assays light output follows the ATP content of the culture.
As to `COc1cccc2c1CCN=C2C[C@H]1CN(C(=O)C(C)(C)C)CC[C@H]1CC(=O)O`, the call was inactive.

Turning to `COCC(=O)N(C1CCOCC1)C1CCN(S(=O)(=O)c2ccccc2)CC1`, the “activity change, negative = cytotoxicity” value was -10.5%.

Regarding `CC(C)c1ccc([S+](=O)([O-])N2CCN(c3cccc(CN(C)[S+](C)(=O)[O-])c3F)CC2)cc1`, the Potency was 35.5 µM (active).

As for `COc1ccc(C(=O)NCc2nnc3cc(-c4nc(C)no4)ccn23)cc1`, the “activity change, negative = cytotoxicity” value is -12.2%.

On to `CC(C)c1nc(CCn2cc(-c3cncnc3)nn2)cs1`, for which the call was inactive.

Regarding `COc1ccc(CNC(=O)Cc2c[nH]c3ncc(-c4ccccc4)cc23)cc1OC`, the Potency was 39.8 µM (active).

As for `COc1ccc(CC(=O)NC[C@@H]2C=C(C)[C@H](Cc3nc4ccncc4[nH]3)C[C@H]2C(C)C)cc1`, the “activity change, negative = cytotoxicity” value is -26.3%.

`COc1ccc(CN2C(=O)CO[C@H]3CN(C(=O)C4CC4)C[C@H]32)cc1`: the “outcome” value was “inactive [at 174 µM]”.

For the compound `COc1ccccc1-c1onc(C)c1C(=O)NCCC(c1ccccc1)c1ccccc1`, the Potency was 31.6 µM (active).

As to `O=C(CN1CCCC1=O)NCC1Cn2cccc2C(=O)N1Cc1ccccc1` (centres undefined), the compound was classed as inactive.

Regarding `O=C(N[C@H]1CCOC[C@H]1C1CCOCC1)c1scc2c1OCCO2`, the “activity change, negative = cytotoxicity” value was -0.0014%.

As for `Cc1cc(C(=O)NCC2(COc3cccnc3)C[C@@H](O)[C@@H](O)C2)n(C)n1` (some centres undefined), the “activity change, negative = cytotoxicity” value is -25.3% [at 174 µM].

In the case of `c1cncc(-c2cnc([C@@H]3COCCN3Cc3cnc4ccccc4c3)[nH]2)c1`, the call was inactive.

`CC(C)c1ccc(CNC(=O)CCn2ccn3nc4c(c3c2=O)CCCC4)cc1`: the “activity change, negative = cytotoxicity” value was -28.9%.

Consider `O=C(Nc1ccc2ncnc(N3CCCCC3)c2c1)c1ccc2c(c1)OCO2`, for which the “activity change, negative = cytotoxicity” value was -20.6%.

Consider `COc1cc(CCC(=O)N2C[C@@H](C(N)=O)[C@H](c3n[nH]c(C)n3)C2)on1`, for which the “activity change, negative = cytotoxicity” value is -12.8%.

In the case of `CCc1ccc(C(=O)NC2CCN(c3cnn(CC)c(=O)c3)CC2)cc1`, the “activity change, negative = cytotoxicity” value is -15.7%.

Turning to `Cc1ccc2c(n1)N(C)[C@H](CO)CCN(Cc1cccc(Cl)c1)C2`, the “activity change, negative = cytotoxicity” value was -25.8% [at 174 µM].

As to `COc1cccc([S+](=O)([O-])N2CCCC3(CC(c4ccccc4)=NO3)C2)c1` (centres undefined), the “activity change, negative = cytotoxicity” value is -14.2%.

For `Cn1ccc(Nc2cc3c(cn2)CN(CCc2ccccc2)CCN3)n1`, the Potency is 79.4 µM (active).

With `O=c1cc(N2CCOCC2)oc2c(NCc3ccncc3)nccc12`, the Potency is 44.7 µM (active).

Regarding `Cc1nc(C(=O)N2CC[C@H](NS(=O)(=O)c3cccs3)C[C@H]2C(=O)N[C@H](Cc2c[nH]c3ccccc23)C(N)=O)cs1`, the “activity change, negative = cytotoxicity” value is 2.43%.

Regarding `CC(=O)NCCC(=O)N1Cc2ccccc2CC2(CCCCN2CC2CCNC2)C1` (centres undefined), the “activity change, negative = cytotoxicity” value is -0.729%.

For `Cc1ccc(-c2ccccc2CN2CCN([S+](=O)([O-])c3cccc(C(F)(F)F)c3)CC2)cc1Cl`, the “activity change, negative = cytotoxicity” value was -40.4%.

As to `Cc1ncc2c(c1CNC(=O)c1ccccc1F)CCN(C(=O)Cc1cccc(F)c1)C2`, the “activity change, negative = cytotoxicity” value was -9.27%.

For the compound `O=C(NCc1ccc(F)cc1)C1COC2(CCCCC2)N1C(=O)c1ccccc1` (centres undefined), the “activity change, negative = cytotoxicity” value was -8.67%.

As for `O=C(C1CCN(Cc2ccccc2-c2cccnc2)CC1)N1CCN(Cc2ccccc2)CC1`, the “activity change, negative = cytotoxicity” value is -38.3%.

On to `Cc1noc(C)c1[S+](=O)([O-])NC1CCN(Cc2cccc(-c3ccc(F)c(F)c3)c2)CC1`, for which the Potency is 14.1 µM (active).

As for `O=C(Cn1c2c(c(=O)n1Cc1ccccc1)CCN(Cc1ccccc1)C2)NCc1cccc(Cl)c1`, the “activity change, negative = cytotoxicity” value is -22.1%.

With `CC(C)C(=O)NCC12CCC=C1N(C)C(=O)CC2` (centres undefined), the “activity change, negative = cytotoxicity” value was -0.138%.

In the case of `O=C(C1CCCN(Cc2cccc(-c3ccc(F)cc3F)c2)C1)N1CCN(Cc2ccccc2)CC1` (centres undefined), the Potency is 39.8 µM (active).

For the compound `Cc1oc2ccn(Cc3ccccc3F)c(=O)c2c1C(=O)NCCCN1CCCCC1C` (centres undefined), the Potency was 39.8 µM (active).

As for `CC1=C[C@@H](CNCC(C)C)[C@H](C(C)C)C[C@H]1Cc1nc2c(C)cccc2[nH]1`, the Potency was 39.8 µM (active).

On to `O=C(c1ccco1)N1Cc2[nH]cnc2C[C@H]1c1nc(-c2ccncc2)no1`, for which the “activity change, negative = cytotoxicity” value was -11.2% [at 138 µM].

Regarding `Cc1ccccc1CN1CCC(N2CCCC(C(=O)NC3CC3)C2)CC1` (centres undefined), the “activity change, negative = cytotoxicity” value is -0.637%.

As to `CCCN1CCN(C(=O)C2CCCN(c3cnn(Cc4ccccc4)c(=O)c3)C2)CC1` (centres undefined), the “activity change, negative = cytotoxicity” value is -15%.

Take `Cn1ccnc1C(=O)N1CCCCCCNC(=O)[C@@H]2C[C@@H](C(=O)N3CCc4ccccc4C3)C[C@@H]21`: the “activity change, negative = cytotoxicity” value was -13.4%.

With `Cc1nc2cnccn2c1C(=O)NC1CCCC1`, the “activity change, negative = cytotoxicity” value is -26.7% [at 138 µM].

Turning to `O=C(c1ccsc1)N1CCCCCC1c1nnc(-c2ccccc2)o1` (centres undefined), the “activity change, negative = cytotoxicity” value was -20.9%.

With `O=c1[nH]c(N2CCOCC2)nc2c1CCN(Cc1cccc(F)c1)CC2`, the “activity change, negative = cytotoxicity” value was 4.36%.

With `Cc1ccc(-c2cc3c(=O)n(CCNC(=O)Cc4c[nH]c5ccccc45)ccn3n2)cc1C`, the “activity change, negative = cytotoxicity” value was -17.1%.

Take `CCCCn1ccnc1C1CCCN(C(=O)c2ccccc2-c2ncn[nH]2)C1` (centres undefined): the call was inactive.

`COc1ccccc1-c1ccc(C(=O)O)cc1`: the “activity change, negative = cytotoxicity” value was -6.43% [at 138 µM].

With `O=C(NCc1cccnc1)C1CCCN(c2cnn(Cc3ccccc3)c(=O)c2)C1` (centres undefined), the “activity change, negative = cytotoxicity” value is -24.1%.

On to `O=C(c1cccnc1)N1CCC2(CCCN(C3CCOCC3)C2=O)C1` (centres undefined), for which the “activity change, negative = cytotoxicity” value is 4.79%.

`CCOCCN1C(=O)COC[C@@H]1[C@H](O)c1ccc(NC(=O)c2cnccn2)cc1`: the “activity change, negative = cytotoxicity” value was -12.3% [at 138 µM].

As to `O=C(c1ccccn1)N1CCn2c(nnc2C2CCCNC2)C1` (centres undefined), the “activity change, negative = cytotoxicity” value is 4.23% [at 138 µM].

Take `O=C(NC1CCCCC1)N1CCCCCC1c1nc(-c2cccnc2)no1` (centres undefined): the “activity change, negative = cytotoxicity” value is -26.4%.

Take `Cn1cc(CN2CCOC[C@H](Oc3ccc(S(C)(=O)=O)cc3)C2)c2ccccc21`: the Potency was 28.2 µM (active).
